95 molecules from PubChem BioAssay AID1445 (SRMLSC, 2008) can be followed below.

The campaign covered roughly 220,000 compounds. About 910 (0.41%) were called active. This excerpt belongs to a sample that is enriched for actives. Potency and affinity values are given separately. A number with no mark means an inactive call.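 How the source made its calls: active means primary inhibition above the hit cutoff, then over 50% inhibition at one or more dose response concentrations (cut at about 23% in these data, passing the limit was not always enough); inconclusive means conflicting primary data, or primary hits not chosen for dose response; inactive means low primary inhibition, or under 50% at every dose.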

The target of the experiment is Aminopeptidase N (Plasmodium falciparum (isolate 3D7)) (UniProt O96935). The experiment in a line: P. falciparum M1AAP inhibitors, biochemical, fluorogenic H-Leu-NHMec substrate, 1536-well (AID 1445).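 Further: plate controls were DMSO full reaction for no effect and no enzyme background for full effect.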 To be noted: recombinant M1AAP, H-Leu-NHMec fluorogenic kinetic assay; at 30 µM, active compounds read high unless noted.
Chain of Aminopeptidase N (Plasmodium falciparum (isolate 3D7)) (O96935 whole entry, looked up): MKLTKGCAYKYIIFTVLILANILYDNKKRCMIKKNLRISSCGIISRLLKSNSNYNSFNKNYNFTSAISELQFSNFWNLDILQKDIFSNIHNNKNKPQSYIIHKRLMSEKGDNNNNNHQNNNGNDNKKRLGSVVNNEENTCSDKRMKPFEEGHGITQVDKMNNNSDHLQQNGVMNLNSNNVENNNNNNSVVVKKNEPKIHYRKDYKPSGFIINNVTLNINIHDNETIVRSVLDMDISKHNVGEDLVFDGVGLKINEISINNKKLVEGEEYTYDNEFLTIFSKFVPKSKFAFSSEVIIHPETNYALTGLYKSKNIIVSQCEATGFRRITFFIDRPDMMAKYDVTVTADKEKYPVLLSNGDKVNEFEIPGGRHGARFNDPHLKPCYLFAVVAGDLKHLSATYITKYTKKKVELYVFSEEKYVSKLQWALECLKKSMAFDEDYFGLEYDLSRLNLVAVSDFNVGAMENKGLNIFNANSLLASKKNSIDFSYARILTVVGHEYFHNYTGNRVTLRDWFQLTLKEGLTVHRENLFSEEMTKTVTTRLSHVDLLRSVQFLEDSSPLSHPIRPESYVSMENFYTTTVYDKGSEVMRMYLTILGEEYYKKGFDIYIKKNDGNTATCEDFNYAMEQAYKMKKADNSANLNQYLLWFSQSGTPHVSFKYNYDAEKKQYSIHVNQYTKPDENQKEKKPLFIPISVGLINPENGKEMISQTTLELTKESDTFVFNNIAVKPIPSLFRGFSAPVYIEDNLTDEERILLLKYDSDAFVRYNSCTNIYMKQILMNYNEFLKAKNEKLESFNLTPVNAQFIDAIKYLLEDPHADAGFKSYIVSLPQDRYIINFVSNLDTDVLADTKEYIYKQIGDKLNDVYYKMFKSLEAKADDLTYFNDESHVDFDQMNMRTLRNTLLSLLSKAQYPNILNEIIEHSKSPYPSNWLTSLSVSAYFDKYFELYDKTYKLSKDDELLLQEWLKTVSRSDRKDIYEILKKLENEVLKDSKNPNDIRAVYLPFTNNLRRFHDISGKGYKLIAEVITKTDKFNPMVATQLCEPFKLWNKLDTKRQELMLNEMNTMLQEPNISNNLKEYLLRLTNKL
Broadly, the inhibition is the drop in the measured response relative to a control, in per cent. As for `CSc1cccc(NC(=S)N2CCC(N(C)C3CCCCCC3)CC2)c1`, the inhibition was 5.52%.

With `Cc1ccccc1Cn1ccc(NC(=O)c2onc(C)c2Cl)n1`, the inhibition was 2.73%.

For the molecule `CCOc1ccccc1N(CC(=O)Nc1ccccc1C(=O)NCc1ccco1)S(C)(=O)=O`, the inhibition is 21%.

Turning to `Cc1nc(COC(=O)c2ccc(CO)cc2)cs1`, the inhibition was 4.37%.

For the molecule `CC(=O)c1ccc(NC(=O)C(Cc2ccccc2)NC(=O)c2ccco2)cc1` (stereo not given), the inhibition is 4.11%.

Take `COc1ccc(C(C(=O)NC2CCCCC2)N(C(=O)c2sc(C)nc2C)c2ccccc2)cc1` (stereo not given): the inhibition was -2.38%.

On to `CCC(=O)c1c(NC(C)C)cc(C)oc1=O`, for which the inhibition is 2.35%.

Regarding `NS(=O)(=O)c1cccc(NC(=O)CCSc2ccc(Cl)cc2)c1`, the inhibition was 6.9%.

Consider `c1ccc(CCCCNCC2COc3ccccc3O2)cc1` (stereo not given), for which the inhibition was 0.11%.

Take `Cc1ccc2c(CNCc3ccco3)cc(=O)oc2c1`: the inhibition was 7.2%.

`O=C(O)CCCN1C(=O)/C(=C/C=C/c2ccco2)SC1=S`: the inhibition was 7.29%.

Turning to `O=C(/C(=C/O)N=Nc1ccccc1)c1ccncc1`, the inhibition is 18.4%.

Take `Cc1nn(-c2ccccc2)c(Cl)c1/C=C1\C(=O)N(C)C(=S)N1C`: the inhibition was 5.11%.

As to `COc1ccc(CNC(=O)C2CCN(S(=O)(=O)c3cccc4cccnc34)CC2)cc1`, the inhibition was 11.4%.

Take `CC1CCCCC1NC(=O)CSc1nnc(CNC(=O)c2ccccc2)n1C` (stereo not given): the inhibition was -2.54%.

As for `Cc1ccc(NC(=O)c2cc(-c3ccco3)on2)cc1C`, the inhibition is 3.16%.

For the molecule `Cc1ccc(S(=O)(=O)N2c3ccccc3CC2C)cc1` (stereo not given), the inhibition is 2.44%.

`CC1=CC2=NC(=O)/C(=C/c3coc4ccc(Cl)cc4c3=O)C(=N)N2O1`: the inhibition is 7.94%.

As to `Cc1ccnc(NS(=O)(=O)c2cnc(Cl)c(Br)c2)c1`, the inhibition was 4.88%.

For `COc1ccc(N/N=C(\C=N\O)C(=O)c2ccc(OC)cc2)cc1`, the inhibition is 24.1% (active).

For `O=C(Nc1nccs1)c1ccc(NC(=O)C2CC=CCC2C(=O)O)cc1` (stereo not given), the inhibition is 8.55%.

As to `Cc1ccnc(NS(=O)(=O)c2ccc(NC(=O)c3cncc(Br)c3)cc2)n1`, the inhibition is -0.33%.

Consider `C=CCn1c(=N)c(C(=O)NCCCOC)cc2c(=O)n3cc(C)ccc3nc21`, for which the inhibition was 4.34%.

`CC(C)CCNC(=O)c1nnc(Cc2ccc(Cl)cc2)o1`: the inhibition was 2.74%.

Turning to `CC1=C(C(=O)Nc2ccccn2)C(c2cn(C)nc2C)C2=C(CCCC2=O)N1` (stereo not given), the inhibition was 9.42%.

`NNC(=O)CSc1nnnn1-c1ccccc1`: the inhibition was -3.57%.

On to `Cc1ccc(OCC(=O)Nc2cccc(-c3nnc(-c4ccccc4)o3)c2)c(C)c1`, for which the inhibition is 2.43%.

Consider `Cc1nc2sc3c(c2c(=O)n1/N=C/c1cccnc1)CCCC3`, for which the inhibition was 2.58%.

For the molecule `O=C(c1cccnc1)N1CCN(c2ccc([N+](=O)[O-])cc2Cl)CC1`, the inhibition was 7.28%.

For `COc1cc(/C=C2/C(=N)N3C(c4ccccc4)=CSC3=NC2=O)ccc1OCC(=O)O`, the inhibition is 8.04%.

As for `CN(C)c1nc(-c2ccc([N+](=O)[O-])cc2)cs1`, the inhibition was 4.18%.

For `Nc1nnc(CC(=O)N/N=C/c2cccc([N+](=O)[O-])c2)s1`, the inhibition is -3.46%.

For `CC(C)CC(NC(=O)OC(C)(C)C)C(=O)NCc1ccccc1` (stereo not given), the inhibition is -0.35%.

Consider `COC(=O)c1ccc(COc2ccc(/C=C(\C#N)c3nc4ccccc4[nH]3)cc2OC)o1`, for which the inhibition is 12.6%.

Regarding `CSc1nnc(-c2cc[n+](C)cc2)n1CCO`, the inhibition is -2.01%.

Regarding `COc1ccc(C2=NN(c3ccccc3)C(=O)/C2=C\c2ccc(O)c(OC)c2)cc1`, the inhibition is 8.38%.

As to `CCCc1ccc(-c2ccc(F)c(N)c2)nc1`, the inhibition is 6.24%.

For the molecule `Cc1nc(SCC(=O)N2c3ccccc3Sc3ccccc32)n[nH]1`, the inhibition is 4.61%.

With `COC(=O)C(=C/C(C)=C/c1cccs1)C(=O)OC`, the inhibition was 13.8%.

As for `CN(C(=O)COC(=O)/C=C/c1cn(-c2ccccc2)nc1-c1ccc2c(c1)OCCO2)C1CCS(=O)(=O)C1` (stereo not given), the inhibition was 9.43%.

On to `CCOC(=O)c1c(N2C(=O)Nc3ccccc3N2O)sc2c1CCCC2`, for which the inhibition is 4.01%.

Regarding `CCOc1cc(C(=O)N(C)Cc2cc3ccccc3[nH]c2=O)cc(OCC)c1OCC`, the inhibition is 4.4%.

On to `Cc1ccc(-n2c(=O)cc(N3CCc4ccccc4C3)[nH]c2=O)cc1`, for which the inhibition was 3.06%.

In the case of `CC(C)(C)c1ccc(C(=O)/C=C2\NC(=O)CS2)cc1`, the inhibition was 7.72%.

In the case of `COc1cc(/C=N/N2C(=O)CSC2=S)ccc1O`, the inhibition is 20.3%.

Consider `O=C(NNC(=O)c1ccccc1Cl)c1ccccc1Cl`, for which the inhibition is -3.69%.

`COc1ccc(Cl)cc1NC(=O)CNc1ccccc1CN(C)C1CCCCC1`: the inhibition was 10.4%.

As to `CCOC(=O)C(NC(=O)C1CCCN1C(=O)OCc1ccccc1)C(=O)OCC` (stereo not given), the inhibition is -8.77%.

For the molecule `CN1C(=O)c2ccc(C(=O)NCc3ccccc3)cc2C1=O`, the inhibition was 5.4%.

In the case of `O=C(CCCCl)OCc1cn(-c2ccc(Cl)cc2)nn1`, the inhibition was 8.74%.

Consider `CC(C)c1ccc(N2C=Nc3ccc(C(C)C)cc3C2)cc1`, for which the inhibition is 0.82%.

On to `CC(C(=O)N1CCN(C)CC1)N1C(=O)c2ccccc2C1=O` (stereo not given), for which the inhibition was 7.24%.

On to `Cc1ccsc1/C=N/NC(=O)c1ccc([N+](=O)[O-])cc1`, for which the inhibition is 4%.

For the molecule `O=C(NC1CCCC1)C(c1ccncc1)N(Cc1cccs1)C(=O)c1csnn1` (stereo not given), the inhibition is 24.6% (active).

With `Cc1ccc(C)c2[nH]c(=O)c(C(c3nnnn3Cc3ccccc3)N3CCc4ccccc4C3)cc12` (stereo not given), the inhibition is 7.95%.

`O=C(Nc1ccc2c(c1)OCO2)C1CCCN(S(=O)(=O)c2cccs2)C1` (stereo not given): the inhibition was 13.9%.

For the molecule `Cc1c(Cl)cnc(NC(=O)CSc2nncs2)c1Cl`, the inhibition is -1.74%.

In the case of `O=C(C1CCCCN1S(=O)(=O)c1ccccc1[N+](=O)[O-])N1CCCC1` (stereo not given), the inhibition is -3.36%.

As for `Cc1ccc(OCCCNCCO)c(Br)c1`, the inhibition was 9.5%.

As for `CCCCCCCc1ccc(C2NC(=S)NC3=C2C(=O)c2ccccc23)cc1` (stereo not given), the inhibition was 3.12%.

Consider `COc1ccc(C(=O)C2CCCN(C(=O)c3cc(C(C)C)no3)C2)cc1F` (stereo not given), for which the inhibition was 0.4%.

With `COc1ccc(/C=N/NC(=S)Nc2ccccc2)cc1COc1ccc(Br)cc1`, the inhibition is 5.9%.

Turning to `O=S(=O)(Nc1ncnc2sc3c(c12)CCC3)c1cc(F)ccc1F`, the inhibition was 11.3%.

Take `O=C(NCc1cccs1)c1nc2c(nnn2Cc2ccc(F)cc2)c(=O)[nH]1`: the inhibition was 2.78%.

On to `CCc1ccc2[nH]c(=O)c(CN(Cc3ccccc3)Cc3nnnn3Cc3ccco3)cc2c1`, for which the inhibition was 13.2%.

With `c1ccc(-c2nc(NCc3ccco3)c3oc4ccccc4c3n2)cc1`, the inhibition was 11.9%.

On to `O=C(CCc1ccc(S(=O)(=O)NCc2ccccc2)cc1)NCc1cccnc1`, for which the inhibition was 6.09%.

On to `CN1CCN(Cc2nc3ccccc3c(=O)n2Cc2nc(-c3ccc4ccccc4c3)cs2)CC1`, for which the inhibition is -1.75%.

Turning to `C=CCn1c(SCc2c(C(=O)OC)sc(N)c2C(=O)OC)nnc1-c1ccc(Br)cc1`, the inhibition was 6.79%.

As for `Cc1ccc(CN2C(=O)N/C(=C\c3cccn3-c3cccc(C(=O)O)c3)C2=O)cc1`, the inhibition is 11.9%.

On to `Cn1c(=O)c2c(nc(NCc3ccccc3)n2CC(=O)NCc2ccccc2)n(C)c1=O`, for which the inhibition is -6.75%.

On to `CCN1CCN(C(=O)CSCc2nc(-c3ccc(OC)c(OC)c3)oc2C)CC1`, for which the inhibition was 1.5%.

Consider `CC(=O)N1C(=O)/C(=C2\SC(=S)N(c3c(C)n(C)n(-c4ccccc4)c3=O)C2=O)c2ccccc21`, for which the inhibition was 9.72%.

Consider `CCC(=O)N1CCCn2c1nc1ccccc12`, for which the inhibition was 0.87%.

Consider `CCc1cc2c(=O)c(-c3nc4ccccc4n3C)c(C)oc2c(CN(CC)CC)c1O`, for which the inhibition was 6.03%.

With `O=C(Oc1ccc(OC(=O)c2ccco2)c(S(=O)(=O)c2ccc(Cl)cc2)c1)c1ccco1`, the inhibition is 4.36%.

As to `N#Cc1nc(-c2ccc(F)cc2)oc1NCCN1CCOCC1`, the inhibition was 3.45%.

For `Cc1ccc(C(=O)N2CCN(S(=O)(=O)c3ccccc3)CC2)cc1`, the inhibition is 1.63%.

`CC(=O)Nc1cccc(NC(=O)C2CCCN2C(=O)Nc2ccccc2C)c1` (stereo not given): the inhibition is -3.25%.

Take `CC(=O)c1cccc(NC(=O)N2CCCc3ccccc32)c1`: the inhibition is 7.74%.

Take `CCc1cc2ccccc2nc1SCC(=O)Nc1cc(OC)c(OC)cc1C(=O)O`: the inhibition is 6.44%.

In the case of `Fc1cccc(Nc2nc(Cl)nc(Cl)n2)c1`, the inhibition is 8.99%.

With `Clc1ccc(-c2nn3cnnc3s2)c(Cl)c1`, the inhibition is 0.7%.

For `CCOC(=O)c1c(C)oc2ccc(NS(=O)(=O)c3cccs3)cc12`, the inhibition is 17.3%.

For `O=C(Cc1nn[nH]n1)NCc1ccccc1Cl`, the inhibition is 1.85%.

Regarding `COc1cc(/C=C2\SC(=S)N(N3CCOCC3)C2=O)ccc1O`, the inhibition is -11.3%.

For `Cc1ccc(-c2nc3ccccc3c(=O)n2NC(=O)c2cccs2)cc1`, the inhibition is 5.47%.

For the molecule `CCN(CC)S(=O)(=O)c1ccc(-c2nnc(SC)o2)cc1`, the inhibition is -2.39%.

For `CC(=O)NC(Cc1c[nH]c2ccccc12)C(=O)N/N=C/c1ccccc1` (stereo not given), the inhibition was 2.78%.

In the case of `Cc1onc(-c2ccccc2Cl)c1C(=O)Nc1ccc(-c2cn3cccnc3n2)cc1`, the inhibition is 3.1%.

`CCNC(=S)NNC(=O)c1ccncc1`: the inhibition is 0.26%.

Consider `CCOC(=O)Cc1nnc(NC(=O)C(CC)Sc2nnc3c4ccccc4n(C)c3n2)s1` (stereo not given), for which the inhibition was 23.4% (active).

For the molecule `CC(CN1CCCCC1)OC(=O)C1c2ccccc2Oc2ccccc21` (stereo not given), the inhibition was 1.62%.

With `COc1ccc(-c2[nH]c(-c3ccccc3)nc2SCC(=O)NCc2ccco2)cc1OC`, the inhibition is 4.65%.

With `COc1ccc(C2CC(c3c(-c4ccccc4)c4cc(Cl)ccc4[nH]c3=O)=NN2S(C)(=O)=O)cc1OC` (stereo not given), the inhibition was 13.3%.
